# From PubChem BioAssay
# Several values for one entry are separate records, joined by “and”; a condition that tells them apart may be missing. Equal values may be shown once. Inconclusive results are not listed. Activity calls are given as the source filed them.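 How the source made its calls, unless noted: active means normalized viability below 100% at a tested concentration; inactive means the rest.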
# Key:
# [1] = growth inhibition of DIPG glioma cells, dose response, cell-based, SU-DIPG-XIII, MIPE4.0, CellTiter-Glo, qHTS (AID 1347061; cut-off not given, nearly all actives have AC50 up to about 37 µM;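 further: cells exposed to compound for 48 hours before readout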); details: SU-DIPG-XIII viability, CellTiter-Glo ATP luminescence
# [2] = SU-DIPG-VI glioma cell viability, MIPE4.0 library, CellTiter-Glo luminescence, qHTS (AID 1347066; cut-off not given, nearly all actives have AC50 up to about 30 µM;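 further: cells exposed to compound for 48 hours before readout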); details: CellTiter-Glo ATP luminescence
# [3] = SU-DIPG-XXV glioma cell viability, MIPE5.0 library, qHTS (AID 1347068; cut-off not given, nearly all actives have IC50 up to about 30 µM)
# [4] = sensitizers of A549 cells to miR-34 induction, primary screen, imaging, A549 dox-inducible miR-34, nuclei and caspase counts (AID 1347080;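 active means compounds whose cell count with miR-34 switched on is under 0.7 times the count with it off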); details: A549 miR-34 inducible, Hoechst nuclei count, 48 h
# [5] = modifiers of HSF1 nuclear foci, imaging, Selleck Cancer Library (AID 1347162; in the data active means plate-normalised HSF1 focus index below about 0.46); details: human cells, at 10 µM; SSMD: measured here: HSF1 foci SSMD mean; cell count: measured here: cell number; plate-normalised HSF1 focus index: stronger effect = lower value
# [6] = survival rescue of mitochondrial mutant cells in low glucose, primary screen, MELAS cybrids, Rieske KO mouse fibroblasts, CellTiter-Glo (AID 1508586;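 active means mean z-score across replicates of 1.96 or higher in either the MELAS or the Rieske mutant cell line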;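 further: z relative to plate mean and SD of compound and empty wells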)
# [7] = ovarian cancer cell viability with rucaparib, profiling panel, oncology-focused library, rucaparib conditional (AID 1508598); details: patient-derived ovarian cancer cells, CellTiter-Glo viability, 144 h, stronger effect = lower value
# [8] = LFS_MB_P medulloblastoma growth inhibition, cell-based, chromothripsis tumors, cisplatin or BGB combos (AID 1671449; in the data active means inhibition above about 80%;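 further: cells exposed for 96 hours; 0% = vehicle DMSO and 100% = killing by high DMSO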); details: LFS_MB_P medulloblastoma cells
# [9] = HDN33 neuroblastoma growth inhibition, cell-based, chromothripsis tumors, cisplatin or BGB combos (AID 1671450; in the data active means inhibition above about 80%;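 further: cells exposed to compound for four days; 0% = vehicle DMSO and 100% = cell killing by high DMSO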); details: HDN33 neuroblastoma cells, stronger effect = higher value
# [10] = ICB984 medulloblastoma cell growth inhibition, synergistic combos for chromothripsis tumors, cisplatin or BGB combos (AID 1671451; call rule not given here;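 further: cells exposed for 96 hours before readout; 0% = vehicle DMSO and 100% = killing by high DMSO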); details: ICB984 medulloblastoma cells, drug combinations, stronger effect = higher value
# [11] = LFS_MB_1R medulloblastoma cell growth inhibition, synergistic combos for chromothripsis tumors, cisplatin or BGB combos (AID 1671452; in the data active means inhibition above about 80%;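 further: cells exposed for 96 hours before readout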); details: LFS_MB_1R medulloblastoma cells, stronger effect = higher value
# [12] = HTB85 osteosarcoma cell growth inhibition, synergistic combos for chromothripsis tumors, BGB or cisplatin IC20 combos (AID 1671453; in the data active means inhibition above about 80%;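 further: cells exposed for 96 hours before readout; 0% = vehicle DMSO and 100% = high DMSO killing control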); details: HTB85 osteosarcoma cells, drug combinations, stronger effect = higher value
# [13] = MDA-MB-436 breast carcinoma cell growth inhibition, synergistic combos for chromothripsis tumors, BGB or cisplatin combos (AID 1671458; call rule not given here;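 further: cells exposed for 96 hours; 0% = vehicle DMSO and 100% = killing by high DMSO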); details: MDA-MB-436 breast carcinoma growth inhibition, drug combinations, stronger effect = higher value
# [14] = growth inhibition of BT084 medulloblastoma cells, cell-based, ICGC_MB145, cisplatin and BGB IC40 combos (AID 1671461; in the data active means inhibition above about 80%;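 further: cells exposed to drugs for 96 hours; 0% = vehicle DMSO and 100% = high DMSO full killing control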); details: drug combinations, stronger effect = higher value
# [15] = growth inhibition of RCMB18 medulloblastoma cells, cell-based, cisplatin and BGB IC40 combos (AID 1671462; in the data active means inhibition above about 80%;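 further: cells exposed to compound for four days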); details: stronger effect = higher value
# [16] = growth inhibition of CRL1545 osteosarcoma cells, cell-based, cisplatin and BGB IC20 combos (AID 1671464; in the data active means inhibition above about 80%;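 further: cells exposed to compound for 96 hours before readout; 0% = vehicle DMSO and 100% = high DMSO killing control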); details: stronger effect = higher value
# [17] = measured here: combination with BGB IC40, at 0.05 µM
# [18] = measured here: with BGB IC20 combination, at 0.5 µM
# [19] = measured here: with cisplatin IC20 combination, at 0.5 µM
# [20] = measured here: combination with cisplatin, at 0.5 µM
structure (smiles),measurement,setting,value
CN(C)Cc1ccc(-c2nc3cccc4c3n2CCNC4=O)cc1,AC50,[1],18.7 µM (active)
same,outcome,[2],inactive
same,outcome,[3],inactive
same,fold change,"[4]; stronger effect = lower value, cell number ratio, induced over uninduced",0.89 (inactive)
same,fold change,[4]; measured here: relative caspase fold change +Dox/-Dox,1.02
same,cell count,"[4]; measured here: total cells with miR-34 induction, stronger effect = lower value",6740
same,cell count,[4]; measured here: total cells without miR-34 induction,7560
same,SSMD,[5],-0.246
same,cell count,[5],7430
same,plate-normalised HSF1 focus index,[5],0.994 (inactive)
same,z-score,"[6]; MELAS cybrid survival, CellTiter-Glo 48 h, stronger effect = higher value",-0.319 (inactive)
same,z-score,"[6]; Rieske KO mouse fibroblast survival, CellTiter-Glo 72 h",-0.0135
same,viability,"[7]; at 0.000305 µM, OCI-C5x cells, with rucaparib 10 µM, 100% = cells with rucaparib alone",114% (inactive)
same,viability,"[7]; at 0.000305 µM, OCI-C5x cells, without rucaparib",127% (inactive)
same,viability,"[7]; at 0.000305 µM, OCI-P5x cells, with rucaparib 20 µM, 100% = cells with rucaparib alone",98.3% (active)
same,viability,"[7]; at 0.000305 µM, OCI-P5x cells, without rucaparib",118% (inactive)
same,viability,"[7]; at 0.00122 µM, OCI-C5x cells, with rucaparib 10 µM, 100% = cells with rucaparib alone",111% (inactive)
same,viability,"[7]; at 0.00122 µM, OCI-C5x cells, without rucaparib",142% (inactive)
same,viability,"[7]; at 0.00122 µM, OCI-P5x cells, with rucaparib 20 µM, 100% = cells with rucaparib alone",98.2% (active)
same,viability,"[7]; at 0.00122 µM, OCI-P5x cells, without rucaparib",119% (inactive)
same,viability,"[7]; at 0.00488 µM, OCI-C5x cells, with rucaparib 10 µM, 100% = cells with rucaparib alone",109% (inactive)
same,viability,"[7]; at 0.00488 µM, OCI-C5x cells, without rucaparib",121% (inactive)
same,viability,"[7]; at 0.00488 µM, OCI-P5x cells, with rucaparib 20 µM, 100% = cells with rucaparib alone",102% (inactive)
same,viability,"[7]; at 0.00488 µM, OCI-P5x cells, without rucaparib",115% (inactive)
same,viability,"[7]; at 0.0195 µM, OCI-C5x cells, with rucaparib 10 µM, 100% = cells with rucaparib alone",110% (inactive)
same,viability,"[7]; at 0.0195 µM, OCI-C5x cells, without rucaparib",128% (inactive)
same,viability,"[7]; at 0.0195 µM, OCI-P5x cells, with rucaparib 20 µM, 100% = cells with rucaparib alone",97% (active)
same,viability,"[7]; at 0.0195 µM, OCI-P5x cells, without rucaparib",111% (inactive)
same,viability,"[7]; at 0.0781 µM, OCI-C5x cells, with rucaparib 10 µM, 100% = cells with rucaparib alone",112% (inactive)
same,viability,"[7]; at 0.0781 µM, OCI-C5x cells, without rucaparib",136% (inactive)
same,viability,"[7]; at 0.0781 µM, OCI-P5x cells, with rucaparib 20 µM, 100% = cells with rucaparib alone",89.9% (active)
same,viability,"[7]; at 0.0781 µM, OCI-P5x cells, without rucaparib",107% (inactive)
same,viability,"[7]; at 0.313 µM, OCI-C5x cells, with rucaparib 10 µM, 100% = cells with rucaparib alone",117% (inactive)
same,viability,"[7]; at 0.313 µM, OCI-C5x cells, without rucaparib",118% (inactive)
same,viability,"[7]; at 0.313 µM, OCI-P5x cells, with rucaparib 20 µM, 100% = cells with rucaparib alone",88.6% (active)
same,viability,"[7]; at 0.313 µM, OCI-P5x cells, without rucaparib",101% (inactive)
same,viability,"[7]; at 1.25 µM, OCI-C5x cells, with rucaparib 10 µM, 100% = cells with rucaparib alone",109% (inactive)
same,viability,"[7]; at 1.25 µM, OCI-C5x cells, without rucaparib",121% (inactive)
same,viability,"[7]; at 1.25 µM, OCI-P5x cells, with rucaparib 20 µM, 100% = cells with rucaparib alone",88.7% (active)
same,viability,"[7]; at 1.25 µM, OCI-P5x cells, without rucaparib",92.1% (active)
same,viability,"[7]; at 5 µM, OCI-C5x cells, with rucaparib 10 µM, 100% = cells with rucaparib alone",120% (inactive)
same,viability,"[7]; at 5 µM, OCI-C5x cells, without rucaparib",114% (inactive)
same,viability,"[7]; at 5 µM, OCI-P5x cells, with rucaparib 20 µM, 100% = cells with rucaparib alone",78.4% (active)
same,viability,"[7]; at 5 µM, OCI-P5x cells, without rucaparib",83.9% (active)
same,inhibition,"[8]; at 0.5 µM, stronger effect = higher value",-24.1% (inactive) and -21.5% (inactive)
same,inhibition,"[8]; measured here: combination with BGB IC20, at 0.005 µM",-9.73% and -22%
same,inhibition,"[8]; measured here: combination with BGB IC40, at 0.005 µM",64% and -31.1%
same,inhibition,[8]; [17],-13% and -56%
same,inhibition,"[8]; measured here: combination with cisplatin, at 0.5 µM, stronger effect = higher value",-37.5% and -16.8%
same,inhibition,"[8]; measured here: combination with cisplatin, at 5 µM, stronger effect = higher value",-29.7% and -74.4%
same,inhibition,"[9]; BGB combo, at 5 µM",-26.8% and -18.6%
same,inhibition,[9]; at 0.5 µM,-1.23% (inactive) and -27.1% (inactive)
same,inhibition,"[9]; cisplatin combo, at 5 µM",6.93% and -10.3%
same,inhibition,[9]; [18],-13.1% and -21.5%
same,inhibition,[9]; [19],15.7% and -26.9%
same,inhibition,"[9]; single agent, at 5 µM",-4.63% and 68.3%
same,inhibition,"[10]; BGB IC20 combo, at 0.005 µM",-1.21% and 16.5%
same,inhibition,"[10]; BGB IC40 combo, at 0.005 µM",-19.6% and -25.1%
same,inhibition,"[10]; BGB IC40 combo, at 0.05 µM",-33.7% and -42.1%
same,inhibition,[10]; at 0.5 µM,-15.4% (inactive) and -23.9% (inactive)
same,inhibition,"[10]; cisplatin combo, at 0.05 µM",-40.7% and -47.2%
same,inhibition,"[10]; cisplatin combo, at 0.5 µM",-18.6%
same,inhibition,"[10]; cisplatin combo, at 5 µM",-4.49% and -37.9%
same,inhibition,"[10]; measured here: 5 uM single agent, at 5 µM",-23% and -7.92%
same,inhibition,[11]; at 0.5 µM,-21.9% (inactive) and -12.8% (inactive)
same,inhibition,[11]; [17],-8.61% and -31.3%
same,inhibition,[11]; [20],-36.5% and -4.44%
same,inhibition,"[11]; measured here: combination with cisplatin, at 5 µM",-20.1% and -27.3%
same,inhibition,[12]; at 0.5 µM,17.4% (inactive) and -2.96% (inactive)
same,inhibition,"[12]; measured here: with BGB IC20, at 0.5 µM",58.8% and -16.5%
same,inhibition,"[12]; measured here: with BGB IC20, at 5 µM",10.8% and 1.62%
same,inhibition,"[12]; measured here: with cisplatin IC20, at 0.5 µM",-2.97% and 1.8%
same,inhibition,"[12]; measured here: with cisplatin IC20, at 5 µM",2.38% and -10.9%
same,inhibition,"[12]; single agent, at 5 µM",7.8% and -6.63%
same,inhibition,[13]; at 0.5 µM,-0.12% (inactive) and 3.53% (inactive)
same,inhibition,"[13]; measured here: BGB combination, at 0.5 µM",-12.4% and -11.3%
same,inhibition,"[13]; measured here: BGB combination, at 5 µM",-14% and -5.01%
same,inhibition,"[13]; measured here: cisplatin combination, at 0.5 µM",2.29% and 7.08%
same,inhibition,"[13]; measured here: cisplatin combination, at 5 µM",-4.32% and 2.44%
same,inhibition,[14]; at 0.5 µM,-6.05% (inactive) and -22.2% (inactive)
same,inhibition,"[14]; cisplatin combination, at 0.5 µM",-18.4% and -65.7%
same,inhibition,"[14]; cisplatin combination, at 5 µM",-58.6% and -32.7%
same,inhibition,"[14]; measured here: BGB IC40 combination 0.05 uM, at 0.05 µM",-19.6% and 43.4%
same,inhibition,"[14]; single agent, at 5 µM",-6.92% and -7.26%
same,inhibition,[15]; at 0.5 µM,-9.62% (inactive) and -41.4% (inactive)
same,inhibition,"[15]; cisplatin combo, at 5 µM",-40.6% and -33.3%
same,inhibition,"[15]; measured here: BGB IC40 combination, at 0.05 µM",-1.87% and -3.35%
same,inhibition,[15]; [20],-15.6% and -104%
same,inhibition,"[15]; single agent, at 5 µM",-19.5% and -24.5%
same,inhibition,[16]; at 0.5 µM,4.03% (inactive) and 11.8% (inactive)
same,inhibition,[16]; [18],-8.48% and 3.96%
same,inhibition,[16]; [19],8.84% and 14.3%
same,inhibition,"[16]; single agent, at 0.05 µM",17.2% and 13.3%
same,inhibition,"[16]; single agent, at 5 µM",-17.9% and -17.8%
